Calls of active or inactive are those of the source. Unless noted, no rule for the calls is given here.
Legend:
[1] = HepG2 liver cancer cell viability effects, profiling panel, resazurin fluorescence, 24 h, PK04 Diversity Set (AID 1172); settings: higher = more signal
[2] = basal S. cerevisiae growth modulation, no modifier, primary screen, OD600, strain BY4716, 24 h, basal condition (AID 1173); settings: OD600, 24 h, higher = more signal, called active from +8 up or from −8 down
[3] = MM1S myeloma cell viability, profiling panel, resazurin fluorescence, basal, 24 h, PK04 Diversity Set (AID 1174); settings: higher = more signal, called active from +8 up or from −8 down;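 also: MM1S multiple myeloma cell line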
[4] = biological target: Dihydroorotate dehydrogenase (quinone), mitochondrial (Plasmodium falciparum (isolate 3D7)) (UniProt Q08210); assay: PfDHODH enzyme inhibitors, primary screen, biochemical, C-terminal His tag, absorbance 600 nm (AID 1175); settings: DCIP absorbance 600 nm, higher = more signal, called active from +8 up or from −8 down;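 also: recombinant parasite enzyme with a five histidine tag at its C terminus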
Sequence of Dihydroorotate dehydrogenase (quinone), mitochondrial (Plasmodium falciparum (isolate 3D7)) (Q08210 whole entry, looked up): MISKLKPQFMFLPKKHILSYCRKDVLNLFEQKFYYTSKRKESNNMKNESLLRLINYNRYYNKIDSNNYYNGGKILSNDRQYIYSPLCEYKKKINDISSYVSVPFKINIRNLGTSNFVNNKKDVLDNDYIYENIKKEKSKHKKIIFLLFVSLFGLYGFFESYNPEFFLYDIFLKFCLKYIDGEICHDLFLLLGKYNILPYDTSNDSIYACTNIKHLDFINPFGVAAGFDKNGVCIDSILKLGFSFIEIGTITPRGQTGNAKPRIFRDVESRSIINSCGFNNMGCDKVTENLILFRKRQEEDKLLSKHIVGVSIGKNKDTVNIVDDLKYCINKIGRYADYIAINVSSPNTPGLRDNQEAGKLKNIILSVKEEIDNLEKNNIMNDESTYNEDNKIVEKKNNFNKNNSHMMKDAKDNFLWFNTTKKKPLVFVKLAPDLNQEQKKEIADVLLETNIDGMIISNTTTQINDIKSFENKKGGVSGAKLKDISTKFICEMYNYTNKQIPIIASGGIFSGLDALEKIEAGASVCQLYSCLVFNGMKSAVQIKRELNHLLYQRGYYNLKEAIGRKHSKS

[5] = P. aeruginosa biofilm formation inhibitors, primary screen, strain PAO1, LB-PBS medium, absorbance 600 nm (AID 1176); settings: P. aeruginosa PAO1 growth/biofilm, A600, 12 h; higher = more signal
[6] = S. cerevisiae RM11-1a growth modifiers, primary screen, strain RM11-1a, OD600, basal, 24 h (AID 1177); settings: OD600, 24 h, higher = more signal, called active from +8 up or from −8 down;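 also: cultures grown under basal conditions with no added stressor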
[7] = E. coli acrAB mutant growth effects, primary screen, E. coli filamentation inducers, strain DRC39, OD650, 24 h (AID 1178); settings: higher = more signal, called active from +8 up or from −8 down;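 also: growth measured as culture turbidity by optical density at 650 nm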
[8] = E. coli acrAB mutant growth effects, primary screen, E. coli filamentation inducers, strain DRC39, OD650, 48 h (AID 1179);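 also: screen aims at cell division blockers that make cells filament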; settings: E. coli DRC39 delta-acrAB growth, higher = more signal, called active from +8 up or from −8 down
[9] = RPMI8226 myeloma cell viability, profiling panel, resazurin fluorescence, basal, 24 h, PK04 Diversity Set (AID 1180); settings: higher = more signal;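 also: RPMI8826 multiple myeloma cell line at 5000 cells per well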
[10] = biological target: E3 ubiquitin-protein ligase XIAP (Homo sapiens) (UniProt P98170); assay: XIAP binders, primary screen, biophysical, small-molecule microarray, fluorescence 635 nm (AID 1181); settings: small-molecule microarray binding, higher = more signal;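 also: score merges 667 nm emission and signal to noise over triplicate slides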
Sequence of E3 ubiquitin-protein ligase XIAP (Homo sapiens) (P98170 whole entry, looked up): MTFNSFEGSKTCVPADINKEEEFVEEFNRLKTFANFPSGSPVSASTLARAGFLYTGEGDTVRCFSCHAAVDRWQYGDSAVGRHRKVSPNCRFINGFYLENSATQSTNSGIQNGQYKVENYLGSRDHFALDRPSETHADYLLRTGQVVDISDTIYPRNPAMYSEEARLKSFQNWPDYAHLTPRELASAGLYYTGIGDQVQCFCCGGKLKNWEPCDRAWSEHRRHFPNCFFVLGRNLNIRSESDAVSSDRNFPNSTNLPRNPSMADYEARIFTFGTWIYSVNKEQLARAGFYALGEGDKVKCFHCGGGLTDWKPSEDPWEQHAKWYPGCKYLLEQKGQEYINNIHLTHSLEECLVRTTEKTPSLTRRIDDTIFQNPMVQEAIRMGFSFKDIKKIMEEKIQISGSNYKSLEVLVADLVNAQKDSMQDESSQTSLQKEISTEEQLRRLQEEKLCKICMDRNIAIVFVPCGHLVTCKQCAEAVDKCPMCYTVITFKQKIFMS

[11] = test system: XIP peptide (Xip251-270) binding; assay: small-molecule binders of XIP peptide, primary screen, biochemical, small-molecule microarray, fluorescence 635/667 nm, 0.1 µg/mL protein (AID 1182); settings: fluorescent protein binding, 635 nm, higher = more signal, called active from +8 up or from −8 down
XIP peptide (Xip251-270) = assay: small-molecule binders of XIP peptide, primary screen, biochemical, small-molecule microarray, fluorescence 635/667 nm, 0.5 µg/mL protein (AID 1183); settings: small-molecule microarray binding, fluorescence 635 nm; higher = more signal
[12] = Plasmodium falciparum growth inhibition, primary screen, strain 3D7, DAPI fluorescence, 100 nL (AID 1184);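 also: parasites grown inside human red blood cells in medium with human serum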; settings: P. falciparum 3D7 growth, 3 d, higher = more signal
[13] = biological target: Homeobox protein Hox-A13 (Mus musculus) (UniProt Q62424); assay: inhibitors of HoxA13-DNA binding, primary screen, biochemical, fluorescence polarization, labeled oligonucleotide (AID 1185); settings: 15 min, higher = more signal, called active from +8 up or from −8 down
Sequence of Homeobox protein Hox-A13 (Mus musculus) (Q62424 whole entry, looked up): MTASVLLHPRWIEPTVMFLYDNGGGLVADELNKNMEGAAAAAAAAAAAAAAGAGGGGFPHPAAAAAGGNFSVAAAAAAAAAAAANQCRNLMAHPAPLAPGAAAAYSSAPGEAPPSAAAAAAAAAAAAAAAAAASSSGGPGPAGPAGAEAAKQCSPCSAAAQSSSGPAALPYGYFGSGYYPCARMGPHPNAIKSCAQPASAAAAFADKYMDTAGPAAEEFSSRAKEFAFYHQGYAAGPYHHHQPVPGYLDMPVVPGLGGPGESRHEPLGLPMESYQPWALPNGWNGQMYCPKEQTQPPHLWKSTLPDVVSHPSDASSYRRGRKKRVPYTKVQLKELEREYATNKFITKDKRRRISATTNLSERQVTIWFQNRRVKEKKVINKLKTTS

[14] = inhibitors of hydroxyurea-induced Chk1 phosphorylation, primary screen, imaging, HeLa, phospho-Chk1 antibody, percent positive cells (AID 1186); settings: hydroxyurea-induced phospho-Chk1 immunofluorescence imaging, higher = more signal
[15] = inhibitors of hydroxyurea-induced Chk1 phosphorylation, primary screen, imaging, HeLa, phospho-Chk1 nuclear intensity (AID 1187); settings: hydroxyurea-induced phospho-Chk1 immunofluorescence imaging, higher = more signal

| SMILES | z-score [1] | z-score [2] | z-score [3] | composite z-score [4] | z-score [5] | z-score [6] | z-score [7] | z-score [8] | z-score [9] | composite z-score [10] | composite z-score [11] | composite z-score (XIP peptide (Xip251-270)) | z-score [12] | z-score [13] | z-score [14] | z-score [15] |
| --- | --- | --- | --- | --- | --- | --- | --- | --- | --- | --- | --- | --- | --- | --- | --- | --- |
| COC(=O)[C@@H]1N=C(c2ccc(OCCCO)cc2)O[C@@H]1C | 0.38 | 0.0443 (inactive) | -0.341 (inactive) | -0.403 (inactive) | -0.689 (inactive) | 0.895 (inactive) | 0.52 (inactive) | 1.13 (inactive) | 0.945 | 0.105 | 0.0312 (inactive) | 0.232 | 0.985 | -2.44 (inactive) | -0.749 (inactive) | -0.626 (inactive) |
| CCOC(=O)C1=C[C@@H](c2ccccc2)N(S(=O)(=O)c2ccc(C)cc2)[C@H]1c1ccc(OC)cc1 | -0.664 | 1.11 (inactive) | -1.01 (inactive) | -0.668 (inactive) | 0.0236 (inactive) | 0.409 (inactive) | -1.06 (inactive) | -0.834 (inactive) | -1.24 | -0.0428 | 0.138 (inactive) | 0.599 | -1.84 | 0.842 (inactive) | -0.0622 (inactive) | -0.614 (inactive) |
| C#Cc1cc2ccccc2oc1=O | 0.236 | -5.07 (inactive) | -1.05 (inactive) | -0.748 (inactive) | -0.0322 (inactive) | -0.874 (inactive) | -1.46 (inactive) | -1.25 (inactive) | -1.14 | -0.172 | 0.151 (inactive) | 0.35 | -0.744 | -1.51 (inactive) | 0.318 (inactive) | -0.6 (inactive) |
| CCCCC(CC)C(O)C1C=CC2C(=O)N(C)C(=O)C2N1Nc1ccccc1 (stereo not given) | -0.339 | -0.027 (inactive) | -0.916 (inactive) | -0.206 (inactive) | 0.723 (inactive) | 0.468 (inactive) | -0.861 (inactive) | -0.389 (inactive) | -0.97 | 0.0297 | -0.12 (inactive) | 0.298 | 0.537 | -4.08 (inactive) | 0.168 (inactive) | -0.174 (inactive) |
| O=C(C1N=C(c2ccc(OCCCO)cc2)N(c2ccccc2)O1)N1CCCCC1 (stereo not given) | 0.377 | -0.769 (inactive) | 1.15 (inactive) | -0.152 (inactive) | -1.35 (inactive) | -0.587 (inactive) | 0.457 (inactive) | 0.15 (inactive) | 0.188 | 0.0761 | 2.64 (inactive) | 0.814 | -0.603 | -3.7 (inactive) | -0.216 (inactive) | 0.153 (inactive) |
| COc1ccc([Si](C)(C)[C@@H]2[C@@H](CC(=O)N3Cc4ccccc4C[C@H]3CO)O[C@]3(C(=O)N(Cc4ccc(N5C(=O)c6cccc7cccc5c67)cc4)c4ccccc43)[C@H]2C)cc1 | -0.542 | -0.551 (inactive) | -0.717 (inactive) | -2.41 (inactive) | 1 (inactive) | 1.15 (inactive) | 0.384 (inactive) | 0.403 (inactive) | -0.221 | -0.0773 | 0.685 (inactive) | 0.747 | -0.962 | -1.98 (inactive) | 0.143 (inactive) | 0.973 (inactive) |
| COc1cc(NN2C(C(O)c3ccc(N(C)C)cc3)C=CC3C(=O)N(c4ccccc4)C(=O)C32)cc(OC)c1OC (stereo not given) | -1.16 | 0.744 (inactive) | -0.581 (inactive) | -1.1 (inactive) | 0.794 (inactive) | -0.591 (inactive) | -0.0722 (inactive) | -1.45 (inactive) | -1.46 | 0.38 | 0.596 (inactive) | 0.0721 | -0.289 | -4.2 (inactive) | 0.111 (inactive) | -0.0651 (inactive) |
| O=C(c1ccccc1)N1C(=O)[C@]2(Cc3ccccc31)N=C(c1ccc(OCCCO)cc1)O[C@@H]2c1ccccc1 | -2.28 | 0.964 (inactive) | -5.95 (inactive) | 0.934 (inactive) | 1.82 (inactive) | 2.14 (inactive) | -0.18 (inactive) | -1.01 (inactive) | -5.46 | 0.233 | 0.409 (inactive) | 0.387 | -1.87 | -5.04 (inactive) | 0.546 (inactive) | 0.796 (inactive) |
| CCOC(=O)C1=C[C@@H](C(C)C)N(S(=O)(=O)c2ccc(C)cc2)[C@H]1c1ccc(C(F)(F)F)cc1 | -0.698 | 2.42 (inactive) | -0.267 (inactive) | 0.919 (inactive) | -0.0322 (inactive) | 2.24 (inactive) | -0.227 (inactive) | -0.442 (inactive) | -1.58 | 0.109 | 0.438 (inactive) | 0.555 | -1.88 | -0.498 (inactive) | 0.389 (inactive) | 0.112 (inactive) |
| COc1cc2c(cc1O)C=[N+](Cc1sc3ccccc3c1Cl)CC2 | 0.19 | -1.04 (inactive) | -1.01 (inactive) | -1.18 (inactive) | 0.034 (inactive) | -0.319 (inactive) | 0.81 (inactive) | 0.128 (inactive) | -0.496 | 0.158 | 0.669 (inactive) | 0.133 | -1.84 | -5.22 (inactive) | 0.399 (inactive) | 0.9 (inactive) |
